The supplement of paper PMC12532568
Structures can show the parent of a compound that is named as a salt.

The compounds below were run on Danio rerio larvae Tg(actc1b:ZsGreen-LC3), 3 dpf (assay: LC3 puncta relative area vs vehicle, with NH4Cl (autophagic flux) (log2 fold change); higher = more autophagy). Conditions: 10 µM; treatment time 16 h; NH4Cl: + 100 mM, 4 h.
Method: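 Transgenic Tg(actc1b:ZsGreen-map1lc3) zebrafish larvae (2 dpf) were treated for 16 h with Tocris library compounds at 10 µM (n = 12 larvae per compound). Skeletal-muscle LC3 puncta area relative to body area was measured by high-content confocal imaging before and after 4 h of 100 mM NH4Cl (autophagic flux), normalised to vehicle (DMSO), and reported as log2 fold change.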

| SMILES | LC3 puncta (log2) |
| --- | --- |
| CCC1(c2ccccc2)C(=O)NCNC1=O [Primidone] | 0.792 |
| COc1ccc2[nH]c(-c3ccccc3)c(CCNC(C)=O)c2c1 [2-Phenylmelatonin] | 0.594 |
| c1ccc(N2CCN(CCCOc3ccc4c(c3)OCO4)CC2)cc1 [BP 554 maleate] | 0.422 |
| c1cc2c(cc1C1CCCCC1)c1c3n2CCNC3CCC1 (stereo not given) [Tetrindole mesylate] | 0.836 |
| CCC(C)N(C)C(=O)c1cc2ccccc2c(-c2ccccc2Cl)n1 (stereo not given) | 0.363 |
| CC(C(O)c1ccc(O)cc1)N1CCC(Cc2ccccc2)CC1 (stereo not given) [Ifenprodil hemitartrate] | 0.445 |
| CC(Cc1ccc(O)c(O)c1)(NN)C(=O)O [(S)-(-)-Carbidopa] | 0.219 |
| c1ccc2nc(C3=NCCN3)cnc2c1 [BU 239 hydrochloride] | 0.0532 |
| NCC(O)(CS(=O)(=O)O)c1ccc(Cl)cc1 (stereo not given) [2-Hydroxysaclofen] | 0.449 |
| COC(=O)/C=C/c1cc(O)ccc1O [Methyl 2,5-dihydroxycinnamate] | 0.332 |
| Clc1cccc(Nc2nnc(-c3ccccc3)c3ccccc23)c1 | 0.446 |
| N[C@H](C(=O)O)c1ccc(O)c(C(=O)O)c1 [(S)-3-Carboxy-4-hydroxyphenylglycine] | 0.54 |
| Nc1nc2ccc(OC(F)(F)F)cc2s1 [Riluzole] | 0.631 |
| CC(C)NCC(O)COc1cccc2ccccc12 (stereo not given) [Propranolol hydrochloride] | 1.08 |
| O=S(=O)(c1cccc2cnccc12)N1CCCNCC1 [Fasudil hydrochloride] | 0.726 |
| CC(C)[C@H]1CC[C@H](C(=O)N[C@H](Cc2ccccc2)C(=O)O)CC1 [Nateglinide] | 0.54 |
| CC(=O)N1CCN(C)CC1 [1-Acetyl-4-methylpiperazine hydrochloride] | 0.372 |
| O=c1nc2ccccc2c2n1CC(CN1CCN(c3ccccc3)CC1)N2 (stereo not given) | 0.259 |
| CC(=O)N[C@@H](CC(=O)N[C@@H](CCC(=O)O)C(=O)O)C(=O)O [Spaglumic acid] | 0.103 |
| O=S(=O)(c1cccc2c(Cl)cccc12)N1CCCNCC1 [ML 9 hydrochloride] | 0.383 |

| SMILES | LC3 puncta (log2) |
| --- | --- |
| O=C1CC2(CCCC2)CC(=O)N1CCNCC1COc2ccccc2O1 (stereo not given) | 0.515 |
| CC(CCCCC(=O)Nc1ccc(C(F)(F)F)cc1)NCCc1cnc[nH]1 (stereo not given) [HTMT dimaleate] | 0.469 |
| Cc1noc(NS(=O)(=O)c2ccc(N)cc2)c1C [Sulfisoxazole] | 0.483 |
| N[C@H]1CCN(O)C1=O | 0.023 |
| CC(C)NC[C@H](O)COc1cccc2ccccc12 [(S)-(-)-Propranolol hydrochloride] | 1.09 |
| NC(C(=O)O)c1cc(O)cc(O)c1 (racemic) | 0.022 |
| COc1ccccc1N1CCN(CCCCN2C(=O)c3ccccc3C2=O)CC1 [NAN-190 hydrobromide] | 0.496 |
| O=C(NCCN1CCCCC1)c1ccc(I)cc1 [N-[2-(Piperidinylamino)ethyl]-4-iodobenzamide] | 0.448 |
| O=C(/C=C/c1ccc(O)c(O)c1)O[C@H](Cc1ccc(O)c(O)c1)C(=O)O [Rosmarinic acid] | 0.0251 |
| OCCN(CCO)c1nc(N2CCCCC2)c2nc(N(CCO)CCO)nc(N3CCCCC3)c2n1 [Dipyridamole] | -0.141 |
| CC1=NN(c2ccccc2)C(=O)C1 [Edaravone] | 0.405 |
| O=C(NCCCN1CCCCCC1)C(c1ccccc1)C1CCCCC1 (stereo not given) | -0.114 |
| O=C(O)C1=CCCNC1 [Guvacine hydrochloride] | 0.136 |
| COc1ccccc1N1CCN(CC(O)COc2cccc3ccccc23)CC1 (stereo not given) [Naftopidil dihydrochloride] | 0.195 |
| COc1cc(C(=O)OCCCN2CCCN(CCCOC(=O)c3cc(OC)c(OC)c(OC)c3)CC2)cc(OC)c1OC [Dilazep] | 0.426 |
| CC#CCOC(=O)C1=CCCN(C)C1 [Arecaidine but-2-ynyl ester tosylate] | 0.452 |
| C/N=C(/NC#N)NCCSCc1csc(NC(=N)N)n1 [Tiotidine] | 0.667 |
| N=C(N)SCCc1c[nH]cn1 [Imetit dihydrobromide] | 0.713 |
| CC(C)Oc1ccc2c(=O)c3cc(C(=O)O)ccc3oc2c1 | 0.814 |
| CC12CC3CC(C)(C1)CC(N)(C3)C2 [Memantine hydrochloride] | 0.723 |
